From PubChem BioAssay (NCATS)
Results filed as inconclusive are left out. Entries that show only a call come without a potency. Active and inactive are the calls of the source. Calls follow the shape of the dose curve; as a rule, active = well fitted curve in the direction sought with a large enough effect; inconclusive = small, poorly fitted or top-dose-only effect, or another doubt; inactive = no such curve, though single readings can be large; an effect the other way counts as inactive or inconclusive.

What was measured:
[1] = system: HACAT; assay: qHTS assay to identify novel small-molecules to repurpose for Merkel cell carcinoma treatment (AID 1296009); conditions: MCC and control cell lines, CellTiter-Glo viability, 72 h; at 44.8 µM (top of the series) unless noted; also: nearly all actives have a fitted effect of over 60% in size; also: potency is read from the fitted curve at half-maximal effect
In short: (§1)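 Cells were treated for 72 hr at 37 degree celsius with compounds in 8- or 11-point dose response. Viability was read by CellTiter-Glo luminescence, normalized to no-cell (cytotoxicity) and DMSO controls.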

[2] = system: MCC-13; assay: as above; conditions: MCC and control cell lines, CellTiter-Glo viability, 72 h; series mostly up to 46 µM
In short: as §1

[3] = system: MKL-1; assay: as above; conditions: MCC and control cell lines, CellTiter-Glo viability, 72 h; series mostly up to 46 µM
In short: as §1

[4] = system: MKL-2; assay: as above; conditions: MCC and control cell lines, CellTiter-Glo viability, 72 h; series mostly up to 46 µM
In short: as §1

[5] = system: NIH3T3; assay: as above; conditions: MCC and control cell lines, CellTiter-Glo viability, 72 h; at 44.8 µM (top of the series) unless noted
In short: as §1

[6] = system: UISO; assay: as above; conditions: MCC and control cell lines, CellTiter-Glo viability, 72 h; series mostly up to 46 µM
In short: as §1

[7] = system: WaGa; assay: as above; conditions: MCC and control cell lines, CellTiter-Glo viability, 72 h; series mostly up to 46 µM
In short: as §1

[8] = system: C33A; assay: Primary qHTS to identify gynecologic anti-cancer compounds using libraries of approved drugs and bioactive compounds (AID 1345084); conditions: Gynecologic cancer cell panel viability, ATPlite luminescence, 48 h; series mostly up to 57.5 µM; also: nearly all actives have a fitted effect of over 55% in size
In short: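 Cells, 1,000 per well, plated 16 h, then exposed 48 h at 37 C to compounds. Viability by ATPlite luminescence after 15 min at room temperature.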

[9] = system: MCC-26; assay: qHTS assay to identify novel small-molecules to repurpose for Merkel cell carcinoma treatment (AID 1296009); conditions: MCC and control cell lines, CellTiter-Glo viability, 72 h; series mostly up to 46 µM; also: nearly all actives have a fitted effect of over 60% in size; also: potency is read from the fitted curve at half-maximal effect
In short: as §1

[10] = system: HEK293T; assay: as above; conditions: MCC and control cell lines, CellTiter-Glo viability, 72 h; at 44.8 µM (top of the series) unless noted
In short: as §1

## Nc1ccc(O)c(C(=O)O)c1
[1]
  outcome: inactive
[2]
  Potency: inactive
[3]
  Potency: inactive
[4]
  Potency: inactive
[5]
  outcome: inactive
[6]
  Potency: inactive
[7]
  Potency: inactive
[8]
  Potency: inactive

## CC1(C)S[C@@H]2[C@H](NC(=O)[C@H](NC(=O)N3CCN(S(C)(=O)=O)C3=O)c3ccccc3)C(=O)N2[C@H]1C(=O)O
[1]
  outcome: inactive
[5]
  outcome: inactive
[8]
  Potency: inactive

## CCCCCCCC/C=C/C(=O)O
[1]
  outcome: inactive
[2]
  Potency: inactive
[9]
  Potency: inactive
[3]
  Potency: inactive
[4]
  Potency: inactive
[6]
  Potency: inactive
[7]
  Potency: inactive
[8]
  Potency: inactive

## Cc1c(N)c(=O)n(-c2ccccc2)n1C
[1]
  outcome: inactive
[2]
  Potency: inactive
[3]
  Potency: inactive
[4]
  Potency: inactive
[6]
  Potency: inactive
[7]
  Potency: inactive
[8]
  Potency: inactive

## C[N+]1(C)[C@@H]2CC(OC(=O)[C@H](CO)c3ccccc3)C[C@H]1[C@@H]1O[C@@H]12 (some centres not stated)
[1]
  outcome: inactive
[10]
  outcome: inactive
[2]
  Potency: inactive
[9]
  Potency: inactive
[3]
  Potency: inactive
[4]
  Potency: inactive
[6]
  Potency: inactive
[7]
  Potency: inactive
[8]
  Potency: inactive

## Clc1ccccc1-c1nc(-c2ccncc2)no1
[1]
  outcome: inactive
[2]
  Potency: inactive
[9]
  Potency: inactive
[3]
  Potency: inactive
[4]
  Potency: inactive
[6]
  Potency: inactive
[7]
  Potency: inactive
[8]
  Potency: inactive

## Nc1ccc(C(=O)O)c(O)c1
[1]
  outcome: inactive
[2]
  Potency: inactive
[3]
  Potency: inactive
[4]
  Potency: inactive
[5]
  outcome: inactive
[6]
  Potency: inactive
[7]
  Potency: inactive
[8]
  Potency: inactive

## COc1cc(NC(C)CCCN)c2ncccc2c1 (configuration not stated)
[1]
  outcome: inactive
[2]
  Potency: 16.8 µM (active)
[9]
  Potency: inactive
[3]
  Potency: 2.99 µM (active)
[4]
  Potency: 4.22 µM (active)
[5]
  outcome: inactive
[6]
  Potency: 3.35 µM (active)
[7]
  Potency: 3.76 µM (active)
[8]
  Potency: inactive

## CC(C(=O)O)c1ccc(C(=O)c2ccccc2)s1 (configuration not stated)
[1]
  outcome: inactive
[2]
  Potency: inactive
[3]
  Potency: inactive
[4]
  Potency: inactive
[6]
  Potency: inactive
[7]
  Potency: inactive
[8]
  Potency: inactive

## CC(C(=O)O)c1ccc2c(c1)[nH]c1ccc(Cl)cc12 (configuration not stated)
[1]
  outcome: inactive
[10]
  outcome: inactive
[2]
  Potency: inactive
[3]
  Potency: inactive
[4]
  Potency: inactive
[6]
  Potency: inactive
[7]
  Potency: inactive
[8]
  Potency: inactive

## C#CC1(O)CC[C@H]2[C@@H]3CCC4=CCCC[C@@H]4[C@H]3CC[C@@]21C (some centres not stated)
[1]
  outcome: inactive
[10]
  outcome: inactive
[8]
  Potency: inactive

## COC(=O)C1=C(C)NC(C)=C(C(=O)OCC(C)=O)C1c1ccccc1[N+](=O)[O-] (configuration not stated)
[1]
  outcome: inactive
[10]
  outcome: inactive
[3]
  Potency: 21.1 µM (active)
[4]
  Potency: 10.6 µM (active)
[8]
  Potency: inactive

## O=C(CS)Nc1ccccc1
[1]
  outcome: inactive
[2]
  Potency: inactive
[7]
  Potency: inactive
[8]
  Potency: inactive

## Cc1cc(O)c2ccccc2c1O
[1]
  outcome: inactive
[2]
  Potency: inactive
[9]
  Potency: inactive
[3]
  Potency: 21.1 µM (active)
[7]
  Potency: 23.7 µM (active)
[8]
  Potency: inactive

## COC(=O)[C@H]1[C@H]2C[C@@H]3c4[nH]c5cc(OC)ccc5c4CCN3C[C@H]2C[C@@H](OC(=O)/C=C/c2cc(OC)c(OC)c(OC)c2)[C@@H]1OC
[1]
  outcome: inactive [at 17.4 µM]
[5]
  outcome: inactive [at 17.4 µM]
[8]
  Potency: inactive

## CN(C)CCn1nnnc1SCC1=C(C(=O)O)N2C(=O)[C@@H](NC(=O)Cc3csc(N)n3)[C@H]2SC1
[1]
  outcome: inactive
[2]
  Potency: inactive
[9]
  Potency: inactive
[3]
  Potency: inactive
[4]
  Potency: inactive
[5]
  outcome: inactive
[6]
  Potency: inactive
[7]
  Potency: inactive
[8]
  Potency: inactive

## CO[C@@]1(NC(=O)Cc2cccs2)C(=O)N2C(C(=O)O)=C(COC(N)=O)CS[C@@H]21
[1]
  outcome: inactive
[10]
  outcome: inactive
[2]
  Potency: inactive
[3]
  Potency: inactive
[4]
  Potency: inactive
[5]
  outcome: inactive
[6]
  Potency: inactive
[7]
  Potency: inactive
[8]
  Potency: inactive

## CC(N)C(=O)OC(C)(C)Cc1ccc(Cl)cc1 (configuration not stated)
[1]
  outcome: inactive
[2]
  Potency: inactive
[3]
  Potency: inactive
[4]
  Potency: inactive
[6]
  Potency: inactive
[7]
  Potency: inactive
[8]
  Potency: inactive

## O=C(Nc1ccc(C(=O)O)c(O)c1)c1ccccc1
[1]
  outcome: inactive
[10]
  outcome: inactive
[2]
  Potency: inactive
[9]
  Potency: inactive
[3]
  Potency: inactive
[4]
  Potency: inactive
[6]
  Potency: inactive
[7]
  Potency: inactive
[8]
  Potency: inactive

## COc1ccc(-c2cc(=S)ss2)cc1
[1]
  outcome: inactive
[2]
  Potency: inactive
[3]
  Potency: 26.6 µM (active)
[5]
  outcome: inactive
[8]
  Potency: inactive

## COc1ccnc2c1CCCCC2S(=O)c1nc2ccccc2[nH]1 (configuration not stated)
[1]
  outcome: inactive
[2]
  Potency: inactive
[3]
  Potency: inactive
[4]
  Potency: inactive
[6]
  Potency: inactive
[7]
  Potency: inactive
[8]
  Potency: inactive

## CC(C)(C)c1nnc(NS(=O)(=O)c2ccc(N)cc2)s1
[1]
  outcome: inactive
[2]
  Potency: inactive
[3]
  Potency: inactive
[4]
  Potency: inactive
[6]
  Potency: inactive
[7]
  Potency: inactive
[8]
  Potency: inactive

## CC1(C)S[C@@H]2[C@H](NC(=O)[C@H](N)c3ccccc3)C(=O)N2[C@H]1C(=O)O
[1]
  outcome: inactive
[2]
  Potency: inactive
[9]
  Potency: inactive
[3]
  Potency: inactive
[4]
  Potency: inactive
[6]
  Potency: inactive
[7]
  Potency: inactive
[8]
  Potency: inactive

## Nc1c(CC(=O)O)cccc1C(=O)c1ccc(Br)cc1
[1]
  outcome: inactive
[2]
  Potency: inactive
[3]
  Potency: inactive
[4]
  Potency: inactive
[6]
  Potency: inactive
[7]
  Potency: inactive
[8]
  Potency: inactive

## CN1CC(=O)N/C1=N/C(=O)Nc1cccc(Cl)c1
[1]
  outcome: inactive
[10]
  outcome: inactive
[2]
  Potency: inactive
[3]
  Potency: inactive
[4]
  Potency: inactive
[6]
  Potency: inactive
[7]
  Potency: inactive
[8]
  Potency: inactive

## O=Cc1ccc(O)c(O)c1O
[1]
  outcome: inactive
[2]
  Potency: inactive
[9]
  Potency: inactive
[8]
  Potency: inactive

## CCCCCCCCCCCC(=O)[O][Sn]([CH2]CCC)([CH2]CCC)[O]C(=O)CCCCCCCCCCC
[1]
  outcome: inactive
[2]
  Potency: inactive
[9]
  Potency: inactive
[3]
  Potency: inactive
[4]
  Potency: inactive
[6]
  Potency: inactive
[7]
  Potency: inactive
[8]
  Potency: inactive

## CC(C)OC(=O)c1cc(C(=O)OC(C)C)cc([N+](=O)[O-])c1
[1]
  outcome: inactive [at 92 µM]
[2]
  Potency: inactive
[9]
  Potency: inactive
[3]
  Potency: inactive
[4]
  Potency: inactive
[6]
  Potency: inactive
[7]
  Potency: inactive
[8]
  Potency: inactive

## NCCO
[1]
  outcome: inactive [at 92 µM]
[2]
  Potency: inactive
[9]
  Potency: inactive
[3]
  Potency: inactive
[4]
  Potency: inactive
[6]
  Potency: inactive
[7]
  Potency: inactive
[8]
  Potency: inactive

## COc1cc(/C=C/C(=O)N2CCN(CC(=O)N3CCCC3)CC2)cc(OC)c1OC
[1]
  outcome: inactive
[5]
  outcome: inactive
[8]
  Potency: inactive

## Nc1ccc(O)c([N+](=O)[O-])c1
[1]
  outcome: inactive [at 92 µM]
[2]
  Potency: inactive
[8]
  Potency: inactive

## c1ccc(CCNc2nc(-c3ccccc3)cs2)cc1
[1]
  outcome: inactive
[2]
  Potency: inactive
[9]
  Potency: inactive
[3]
  Potency: inactive
[7]
  Potency: inactive
[8]
  Potency: inactive

## N=C(N)N
[1]
  outcome: inactive
[10]
  outcome: inactive
[2]
  Potency: inactive
[9]
  Potency: inactive
[3]
  Potency: inactive
[4]
  Potency: inactive
[5]
  outcome: inactive
[6]
  Potency: inactive
[7]
  Potency: inactive
[8]
  Potency: inactive
